The supplement of paper PMC6555819

Experiments:
Assay in all cases: PBM binding z-score (relative to random genomic background probes); higher = stronger binding; sequences stand for … in GC…GCGATTGACAGCGTAGAATGAAGG
[1] = test system: RARb homodimer (NR concentration 270 nM)
Method in brief: (§1)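 Antibodies against each partner of ligand-free nuclear receptor dimers (one per run) detected binding on custom Agilent 4×180K protein-binding microarrays after 1 h incubation. The double-stranded probes had 34-nt variable regions carrying direct-repeat seeds, single-nucleotide variants, half-site ablations and random human genomic background sequences. Binding z-scores, from regression-normalized fluorescence, use the random background probes as reference.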

[2] = test system: RARg:RXRa (NR concentration 270 nM, RXRa partner concentration 90 nM)
Method in brief: as §1

[3] = test system: RARg homodimer (NR concentration 270 nM)
Method in brief: as §1

[4] = test system: RXRa DBDmut IVT, anti-RXR (DBD mutation: RXRa K156A/R161A, NR concentration 90 nM)
Method in brief: as §1

[5] = test system: RXRa homodimer (NR concentration 180 nM)
Method in brief: as §1

[6] = test system: THRa:RXRa (NR concentration 90 nM, RXRa partner concentration 90 nM)
Method in brief: as §1

[7] = test system: THRa homodimer (NR concentration 90 nM)
Method in brief: as §1

[8] = test system: VDR homodimer (NR concentration 270 nM)
Method in brief: as §1

Sequence	PBM binding z-score [1]	PBM binding z-score [2]	PBM binding z-score [3]	PBM binding z-score [4]	PBM binding z-score [5]	PBM binding z-score [6]	PBM binding z-score [7]	PBM binding z-score [8]
GTTAGTTGGTCAGTAAAAGGTCACACACCGGTCG	5.25	5.67	5.37	1.14	6.08	3.68	2.18	2.3
AGAATGAGGTTAGTAAGATCAGGGAATTGCGGTC	0.918	0.607	0.689	0.175	0.741	1.33	0.245	0.435
TCGAGTAGGTAACCAATGGGGCATTCAGCTTTCT	-0.0946	-0.146	-0.427	0.00393	0.0647	0.124	-0.752	-0.729
TAATATAGGTAAATGCTAGGTGAAAGTCCGATCT	0.28	0.642	0.601	0.344	0.568	1.4	0.419	0.275
ATCTCTAGGTACCAAGTTCAGTGAAAGAGAGGAC	1.51	0.686	0.865	1.27	0.546	0.926	0.692	2.26
CGTCCAAGGCCAATGCTAGGTCAGTGAAAGCATT	2.64	2.16	1.94	0.513	0.218	2	0.569	0.135
GCGACTGGGGCATCAACAGGTTACCATAACTTAA	1.25	0.983	0.509	0.306	0.415	0.721	-0.0396	-0.142
